Among the test systems are DU-145 prostate; K-562 leukemia; MALME-3M melanoma; MDA-MB-231 breast; RXF 393 renal; SF-268 CNS; SF-295 CNS; SF-539 CNS; UACC-257 melanoma; M14 melanoma; HT29 colon; SNB-75 CNS; SNB-19 CNS; U251 CNS; PC-3 prostate; SK-MEL-5 melanoma; UACC-62 melanoma; LOX IMVI melanoma; SK-MEL-28 melanoma.
Assay in all cases: NCI-60 one-dose screen, 48 h (100 = growth as untreated, 0 = no growth, -100 = all killed)
Common to all, as to details: 10 µM unless noted

The structures appear in SMILES notation. The panel holds about 83,000 compounds, 20% with a hit somewhere; the sample as a whole holds those more often.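 Assay: single dose, 48 h. Readout: percent growth (0 = no net growth; negative = cell death). Active: <10.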 Unmarked numbers belong to inactive results. Calls of active or inactive are those of the source.

For the molecule `COc1ccc(C2=C(Br)C(=O)c3nc(C)ccc3C2=O)cc1`, the growth in the test on DU-145 prostate is 105%; in the test on K-562 leukemia, 36.7%; with MALME-3M melanoma, 91.7%; in the test with MDA-MB-231 breast, 73.2%; with RXF 393 renal it was 95.2%; in the test on SF-268 CNS, 94.6%. In addition, the growth with SF-295 CNS is 105%; with SF-539 CNS, 94.8%; in the test with UACC-257 melanoma it was 64.2%; in the test on M14 melanoma, 92.8%; in the test with HT29 colon, 110%; in the test on SNB-75 CNS it was 93.8%. For the same molecule, the growth was 94.9% in the test with SNB-19 CNS; 94% in the test with U251 CNS; 80% in the test with PC-3 prostate; 91.6% in the test on SK-MEL-5 melanoma; 88.5% in the test with UACC-62 melanoma; 95.4% with LOX IMVI melanoma. The growth in the test with SK-MEL-28 melanoma was 107%.

For the molecule `O=C(CSC(=S)n1cnnc1)NC(=O)c1ccccc1`, the growth is 105% in the test on DU-145 prostate; 89.8% in the test with K-562 leukemia; 98.4% with MALME-3M melanoma; 112% in the test with MDA-MB-231 breast; 120% with RXF 393 renal; 98.6% in the test on SF-268 CNS. The growth in the test on SF-295 CNS was 106%; with SF-539 CNS it was 100%; in the test with UACC-257 melanoma it was 113%; in the test with M14 melanoma it was 98.1%; with HT29 colon, 104%; in the test on SNB-75 CNS, 95%. Also, the growth with SNB-19 CNS is 109%; in the test on U251 CNS it was 116%; in the test on PC-3 prostate, 102%; in the test with SK-MEL-5 melanoma, 109%; in the test on UACC-62 melanoma, 110%; in the test with LOX IMVI melanoma, 97%. In the test on SK-MEL-28 melanoma, the growth is 113%.

In the case of `Cc1ccc2c(n1)C(=O)C(Br)=C(C1CCCC1)C2=O`, the growth is 105% with DU-145 prostate; 34.3% in the test on K-562 leukemia; 110% with MALME-3M melanoma; 85.2% in the test with MDA-MB-231 breast; 89.3% in the test with RXF 393 renal; 96.5% with SF-268 CNS. Further, the growth was 103% in the test with SF-295 CNS; 99.7% in the test on SF-539 CNS; 99.3% with UACC-257 melanoma; 101% in the test on M14 melanoma; 109% with HT29 colon; 99.7% in the test on SNB-75 CNS. Further, the growth was 98.1% in the test with SNB-19 CNS; 97.4% with U251 CNS; 89.9% in the test with PC-3 prostate; 97.3% with SK-MEL-5 melanoma; 98.5% with UACC-62 melanoma; 91.6% in the test on LOX IMVI melanoma. In addition, the growth in the test on SK-MEL-28 melanoma is 117%.

Turning to `O=C(Nn1c2c(sc1=NC1CC1)C(=O)c1ccccc1C2=O)c1cc2ccc1CCc1ccc(cc1)CC2`, the growth with DU-145 prostate was 33.2%; in the test on K-562 leukemia it was 25.9%; in the test on MALME-3M melanoma it was -64.3% (active); with MDA-MB-231 breast, 15.4%; with RXF 393 renal, 53.7%; in the test with SF-268 CNS, 45.2%. In addition, the growth is 79.6% in the test with SF-295 CNS; 5.17% (active) with SF-539 CNS; -28.6% (active) with UACC-257 melanoma; -21.8% (active) with M14 melanoma; 108% with HT29 colon; -10.4% (active) in the test with SNB-75 CNS. The growth is 33.7% in the test with SNB-19 CNS; 32.6% with U251 CNS; 30.7% in the test with PC-3 prostate; -77.6% (active) in the test on SK-MEL-5 melanoma; -12.4% (active) in the test on UACC-62 melanoma; 0.512% (active) with LOX IMVI melanoma. The growth in the test on SK-MEL-28 melanoma was 40.2%.

In the case of `CCOC(=O)c1c(NC(=O)c2cccc(C(F)(F)F)c2)sc2c(CN(C)C)c(O)ccc12`, the growth is 72.5% in the test on DU-145 prostate; 2.41% (active) in the test with K-562 leukemia; -38.5% (active) in the test on MALME-3M melanoma; 58.9% in the test on MDA-MB-231 breast; 38.4% in the test on RXF 393 renal; 84.7% in the test with SF-268 CNS. The growth with SF-295 CNS was 96.2%; in the test on SF-539 CNS, 49.3%; in the test with UACC-257 melanoma, -10.5% (active); in the test with M14 melanoma it was -57.8% (active); with HT29 colon, 13.5%; in the test with SNB-75 CNS it was 83%. Further, the growth in the test on SNB-19 CNS is 88.4%; in the test with U251 CNS, 16.5%; in the test on PC-3 prostate, 60.3%; with SK-MEL-5 melanoma it was 93.6%; in the test on UACC-62 melanoma it was 102%; with LOX IMVI melanoma it was 16.5%. In the test on SK-MEL-28 melanoma, the growth is 17%.

Regarding `O=c1scc(-c2ccc(C(F)(F)F)cc2)s1`, the growth in the test on DU-145 prostate was 110%; in the test on K-562 leukemia it was 99.9%; in the test with MALME-3M melanoma, 115%; in the test with MDA-MB-231 breast, 104%; in the test with RXF 393 renal, 87.4%; in the test on SF-268 CNS, 100%. In addition, the growth was 85.6% in the test with SF-295 CNS; 111% in the test with SF-539 CNS; 82.9% with UACC-257 melanoma; 104% with M14 melanoma; 89.4% in the test with HT29 colon; 63.5% in the test with SNB-75 CNS. Moreover, the growth is 91.8% in the test on SNB-19 CNS; 95.2% in the test with U251 CNS; 87.8% in the test on PC-3 prostate; 97% with SK-MEL-5 melanoma; 84.1% in the test on UACC-62 melanoma; 103% with LOX IMVI melanoma. The growth in the test with SK-MEL-28 melanoma is 102%.

For `O=C(Nc1ccccc1)Nc1ncnc2c1ncn2-c1ccc(Cl)cc1`, the growth is 96.3% with DU-145 prostate; 99.6% in the test on K-562 leukemia; 71.9% with MALME-3M melanoma; 80.8% with MDA-MB-231 breast; 91.7% with RXF 393 renal; 97.1% in the test with SF-268 CNS. Further, the growth in the test with SF-295 CNS is 76.4%; with SF-539 CNS, 107%; in the test with UACC-257 melanoma, 109%; with M14 melanoma it was 98.9%; in the test with HT29 colon, 80.4%; in the test on SNB-75 CNS it was 44.3%. The growth is 97.1% with SNB-19 CNS; 77.6% in the test on U251 CNS; 104% in the test with PC-3 prostate; 94.9% with SK-MEL-5 melanoma; 89.3% in the test on UACC-62 melanoma; 91.9% in the test on LOX IMVI melanoma. In addition, in the test on SK-MEL-28 melanoma, the growth was 95.5%.

In the case of `NS(=O)(=O)c1ccc(N=Nc2c(O)n(Cc3ccccc3)c3ccc(Cl)cc23)cc1`, the growth with DU-145 prostate was 87.3%; in the test on K-562 leukemia, 82.4%; in the test on MALME-3M melanoma, 70.5%; in the test on MDA-MB-231 breast, 75.9%; in the test on RXF 393 renal it was 45.5%; with SF-268 CNS, 65.2%. Moreover, the growth in the test on SF-295 CNS is 93.7%; in the test on SF-539 CNS, 61.5%; with UACC-257 melanoma, 92.1%; with M14 melanoma, 88.1%; in the test with SNB-75 CNS it was -9.32% (active); in the test on SNB-19 CNS, 40.8%. Further, the growth in the test on U251 CNS is 81.7%; with PC-3 prostate, 83.8%; in the test with SK-MEL-5 melanoma, 80.5%; with UACC-62 melanoma, 66.6%; in the test with LOX IMVI melanoma, 97.6%; in the test with SK-MEL-28 melanoma, 93.2%.

The values are drawn from PubChem BioAssay (NCI).
